Source: the supplement of paper PMC7156485
± gives the standard deviation of the averaged measurements.

What was measured:
Details in all cases: concentration: 10 µM; 24 h
HCC1569 [1] = experiment: cell number relative to DMSO (% of DMSO); higher = more cells (less growth inhibition / toxicity)
Summary of the method: (§1)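 Cells were seeded at 800 per well in 384-well plates with RPMI containing 10% FBS; both HCC1569 and TDF lines were used. Compounds were added at 10 µM for 24 h at 37 °C, in triplicate, before fixation in 3.7% formaldehyde and staining with a rabbit anti-H1.0 antibody, an AlexaFluor 647 secondary and DAPI. H1.0 nuclear intensity or cell number is reported as percent of the plate control using the median of replicates, and HCC1569 values were smoothed for positional effects.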

TDF [2] = experiment: as above
Summary of the method: as §1

TDF [3] = experiment: H1.0 immunofluorescence intensity relative to DMSO (% of DMSO); higher = stronger H1.0 induction, active = 120 or more
Summary of the method: as §1

HCC1569 [4] = experiment: H1.0 immunofluorescence intensity relative to DMSO (% of DMSO); higher = stronger H1.0 induction, active = 140 or more
Summary of the method: as §1
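For H1.0 immunofluorescence intensity relative to DMSO in this document: TDF is a line of transformed human dermal fibroblasts of mesenchymal origin.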
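For cell number relative to DMSO in this document: TDF denotes transformed human dermal fibroblasts of mesenchymal origin.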

SMILES	cell number (HCC1569 [1])	cell number (TDF [2])	H1.0 immunofluorescence intensity (TDF [3])	H1.0 immunofluorescence intensity (HCC1569 [4])
O=c1cccc2n1CC1CNCC2C1 (single isomer, unassigned; (-)) [(-)-Cytisine]	103	85.2	102 (inactive)	96.6 (inactive)
COc1ccc2c(c1OC)C(=O)OC2C1c2cc3c(cc2CCN1C)OCO3 (configuration not stated)	107	97.5	90.5 (inactive)	95.3 (inactive)
CCC1=CC2CN3CCc4c([nH]c5ccccc45)C(C(=O)OC)(C2)C13 (configuration not stated) [Catharanthine]	104	94.7	102 (inactive)	92.1 (inactive)
CN(C)C(=O)Oc1cccc([N+](C)(C)C)c1.[Br-] [Neostigmine bromide]	107	98.4	89.5 (inactive)	89.4 (inactive)
C[N+]1(C)CCN(c2ccccc2)CC1.[I-] [1,1-Dimethyl-4-phenyl-piperazinium iodide]	99	93	95.8 (inactive)	109 (inactive)
CCCN1CCCC(c2cccc(O)c2)C1.Cl (stereo not drawn) [S(-)-3PPP hydrochloride]	99.1	110	94.8 (inactive)	104 (inactive)
O=P1(N(CCCl)CCCl)NCCCO1 (configuration not stated) [Cyclophosphamide]	107	95.5	101 (inactive)	101 (inactive)
CCC(CO)NC(=O)C1C=C2c3cccc4[nH]cc(c34)CC2N(C)C1.O=C(O)C=CC(=O)O (configuration not stated) [Methylergonovine maleate]	101 ± 2.1	100 ± 2.5	97.4 (inactive)	92.3 (inactive)
Cl.O=C(OC1CCN(CCCl)CC1)C(c1ccccc1)c1ccccc1 [4-Diphenylacetoxy-N-(2-chloroethyl)piperidine hydrochloride]	98.2	94.9	89.5 (inactive)	87.6 (inactive)
CCCCCC=CCC=CCC=CCC=CCCCC(=O)NCCc1ccc(O)c(O)c1 [Arachidonyl dopamine]	87.9	91.8	94.9 (inactive)	124 (inactive)
CNC(=O)Oc1ccc2c(c1)C1(C)CCN(C)C1N2C (configuration not stated) [Physostigmine]	104	104	102 (inactive)	94.1 (inactive)
C=CCN1CC(C(=O)N(CCCN(C)C)C(=O)NCC)CC2c3cccc4[nH]cc(c34)CC21 (configuration not stated) [Cabergoline]	109	102	96.1 (inactive)	102 (inactive)
CNc1ccc2oc(CC3OC4(CCC3C)OC(C(C)C(=O)c3ccc[nH]3)C(C)CC4C)nc2c1C(=O)O (configuration not stated) [Calcimycin]	43.8	23.3	180 (active)	128 (inactive)
CC1OC(=O)C2CC3CCCCC3C(C=CC3CCCC(C)N3C)C12 (configuration not stated) [Himbacine]	103	107	92.4 (inactive)	87.4 (inactive)
CC1=CC(=O)c2c(O)cccc2C1=O [Plumbagin]	39	46.8	109 (inactive)	326 (active)
CCCCCC=CCC=CCC=CCC=CCCCC(=O)NCC(=O)O [N-Arachidonylglycine]	108	98.1	95.7 (inactive)	95.8 (inactive)
CC1CCC2C(C)C3C(CC4C5CCC6CC(O)CCC6(C)C5CCC43C)N2C1 (configuration not stated) [Demissidine]	97.9	92.2	102 (inactive)	92.6 (inactive)
Cl.Cl.Fc1ccc(C(OCCN2CCN(CCCc3ccccc3)CC2)c2ccc(F)cc2)cc1	81	69.8	96.7 (inactive)	124 (inactive)
CC(CCc1ccccc1)NC(C)C(O)c1ccc(O)cc1.Cl (configuration not stated) [Buphenine.HCl]	101	104	90 (inactive)	115 (inactive)
CCCCCC(C=CC=CCC=CCC=CCCCC(=O)O)OO (configuration not stated)	106	100	96.4 (inactive)	113 (inactive)
Cc1o[nH]c(=O)c1CC(N)C(=O)O (racemic)	103	101	96.3 (inactive)	87.9 (inactive)
Cl.O=C(CCCN1CCC2(CC1)C(=O)N(CCc1ccc(N=C=S)cc1)CN2c1ccccc1)c1ccc(F)cc1 [N-(p-Isothiocyanatophenethyl)spiperone hydrochloride]	82.7	74	128 (active)	149 (active)
CN1C2CCC1CC(OC(c1ccccc1)c1ccccc1N)C2 (configuration not stated) [Aminobenztropine]	103	97.9	94.1 (inactive)	90.2 (inactive)
CCCN1CCOC2c3cc(O)ccc3OCC21.Cl (stereo not drawn) [S(+)-PD 128,907 hydrochloride]	103	104	93.3 (inactive)	100 (inactive)
Cl.c1ccc(C2CC2)c(OCC2=NCCN2)c1 [Cirazoline hydrochloride]	102	109	90.7 (inactive)	87.7 (inactive)
CC(C)c1cccc(C(C)C)c1O [Propofol]	99.2 ± 2.9	93.1 ± 16	93.7 (inactive)	95.8 (inactive)
C[N+]1(C)CCOC(O)(c2ccc(-c3ccc(C4(O)C[N+](C)(C)CCO4)cc3)cc2)C1.[Br-].[Br-] (configuration not stated) [Hemicholinium-3]	100	106	92 (inactive)	87.8 (inactive)
CC(=O)OC1CC2CCC3C(CCC4(C)C3CC([N+]3(C)CCCCC3)C4OC(C)=O)C2(C)CC1[N+]1(C)CCCCC1.[Br-].[Br-] (configuration not stated) [Pancuronium bromide]	103	96.9	98.8 (inactive)	99.5 (inactive)
